From ChEMBL document CHEMBL4513216, “Probing the Open Global Health Chemical Diversity Library for Multistage-Active Starting Points for Next-Generation Antimalarials” (ACS Infect Dis, 2020)
Out of some 69,000 compounds screened, about 8,600 (12%) showed an effect of 50% or more. Many of the other results were omitted from the sample, so strong results are more common in it than they were.

These molecules were tested on Plasmodium berghei (assay: Screen against P. berghei liver stage (PbLuc), transformed with Luciferase, at 10uM). Details: tested at 10 uM.
Format: functional, HepG2

SMILES | INHIBITION [%]
COc1ccccc1OC1CCN(C(=O)c2cnc(C)s2)CC1 | 12.7
CCCOC(C)Cn1ccc2[nH]c(=O)c(C#N)cc2c1=O (configuration not stated) | 71.8
Clc1ccc2c(c1)C=C(CNC1CCc3ncnn3C1)CO2 (configuration not stated) | 51.8
CC(C)C[C@H](N)COc1cccc(F)c1Oc1ccccc1 | 48
Cc1ccc(NC2CCN(C(=O)c3cccc4c3ccn4C)CC2)nn1 | 31.2
COc1ccnc(CNc2cc(C3CC3)ncn2)c1 | -47.2
CC(C)(C)n1ncc2c1NC(=O)CC2c1cccc(O)c1 (configuration not stated) | -5.22
Cc1ccc(OCC(=O)NS(=O)(=O)c2c(C)noc2C)cc1C | 6.14
Cc1occc1C(=O)N1CCCN(Cc2nccn2C)CC1 | 23.7
N#Cc1cccc(C(=O)N2CCC(Nc3cccnn3)CC2)c1 | 15.5
Cn1ccnc1CN1CCC2(CC1)CN(Cc1cccnc1)C(=O)CO2 | 57.4
CN(Cc1cccc(CCN)c1)Cc1cccc2ncccc12 | 20.3
CCC(=O)Nc1ccc2c(c1)C1(CCOCC1)CN2CCF | 10.4
CCN1CCC2(C1)CN(S(=O)(=O)c1cn(C)cn1)C2 | 65.7
Cc1ccc(CNCC2Cn3nncc3CO2)o1 (configuration not stated) | 43.9
Cc1ccc(=O)n(CC2(O)CCN(Cc3ccoc3)CC2)n1 | -59.9
Cc1cc(COC(=O)[C@@H]2Cc3ccccc3CN2S(C)(=O)=O)no1 | 5.91
COCC(=O)N1CCC(c2cc(N(C)C)cc(C)n2)CC1 | 44.3
COc1cccc(-c2nc3c([nH]2)CC(C)(C)CNC3=O)c1OC | 30.7
c1cncc(OC[C@]23COC[C@H]2CN(C2CCC2)C3)c1 | 20.6
Cn1cnc(S(=O)(=O)N2CCN(Cc3ccco3)CC2)c1Cl | 32.7
CSCC(CCO)NC(=O)Nc1ccc(C)cc1C (configuration not stated) | -7.53

SMILES | INHIBITION [%]
COCCNC(=O)Nc1ccc(-n2cncn2)c(C(F)(F)F)c1 | 21.8
O=C1COC2(CCN(Cc3ccoc3)CC2)CN1c1ccsc1 | 52.9
CC(C)c1cc(C(=O)N2CCCN(Cc3ccccc3)CC2)n[nH]1 | 48.4
CS(=O)(=O)N1C[C@H]2CC[C@@H](C1)N(CCC(=O)NCc1ccccc1F)C2 | -7.02
CCOc1ccccc1C(C(=O)O)N(C)CC1CCOCC1 (configuration not stated) | 41.3
COc1ccc(-c2cc(C3=NC(=CN4CCN(C)CC4)NO3)[nH]n2)cc1 | 40.7
CN1CCOC(C(=O)Nc2ccc3[nH]nnc3c2)C1 (configuration not stated) | 59.7
c1ccc(CO[C@H]2CC[C@H]3[C@H]2OCCN3Cc2nccs2)nc1 | 22.2
CC(C)(C)OCC1CN(Cc2cccs2)S(=O)(=O)c2cnccc2O1 (configuration not stated) | 10.9
Cc1cc(N(C)C)nc(C2(C)CCCN2C(=O)c2ccn(C)n2)n1 (configuration not stated) | 36.4
COc1ccc(OC)c(C(O)CN2CCC(N3CCC(C)CC3)CC2)c1 (configuration not stated) | 12.3
CC(=O)N1CC(C(=O)Nc2cccc(OC(F)F)c2)C1 | 26
O=C(c1ccccn1)N1C[C@H]2CCC[C@@]2(COCC2CCOCC2)C1 | 45.1
Cc1cc(C(=O)N2C[C@@H]3C(CN(C)CCCn4cccn4)[C@@H]3C2)c(C)o1 (some centres not stated) | 52.6
O=C(c1nc(Cc2c[nH]c3ccccc23)no1)N1CCOCC1 | 29.9
CCOc1nn(CC)cc1-c1nnc(SCC)n1C | 15
CC(C)NC(=O)C1CN(C(=O)Nc2ccccc2)CC12CCOCC2 (configuration not stated) | 17.6
Cc1nsc(N2CCN(C(=O)Nc3cccc(C#N)c3)CC2)n1 | 37.2
Cc1ccsc1-c1nnc(C2CCN(Cc3ccc(F)cc3)CC2)o1 | 68.2
CN(Cc1ccncc1)C1COC2(CCN(Cc3ccsc3)CC2)C1 (configuration not stated) | 49.7
O=C(Nc1cnccn1)[C@@H]1COC[C@H]2CN(c3ncc(F)cn3)C[C@H]21 | -22.7
CCc1nc(C2CCCN2Cc2nc3ccccc3o2)no1 (configuration not stated) | 20.2

SMILES | INHIBITION [%]
O=C(NCC1CCCCC1)N1C[C@@H]2C[C@H](C(=O)N3CCOCC3)[C@H](C1)O2 | 22.2
CN(C)S(=O)(=O)N1CCC[C@]2(C[C@@H](Oc3ccccn3)CO2)C1 | -21.3
Cc1oncc1C(=O)N1CCC2(CC1)CC(N1CCOCC1)C2 | -15.9
COc1ncccc1CNC(=O)c1ccc(C)[nH]c1=O | 20.5
O[C@@H]1CN(Cc2ccncc2)C[C@H]1Oc1ccccc1 | 39.7
O=C(NCc1ccc(Cl)s1)NCc1nnc2n1CCCCC2 | -10.6
CC(=O)N1CCn2c(-c3cccc(F)c3)cnc2C12CCNCC2 | 24.9
CNc1nc(C2CCCN(C(=O)C(C)C)C2)nc2c1CN(C)CC2 (configuration not stated) | 12.3
CC(=O)N(C)CC(=O)Nc1cnc(-n2ccnc2C)nc1 | 95.9
Fc1cnc(N2C[C@@H](OCC3CCOCC3)[C@H]3OCCC[C@H]32)nc1 | 44.4
Cn1cc(CN2CCC(c3cc(CCO)[nH]n3)C2)cn1 (configuration not stated) | 39.8
Cc1ccc(-n2cc(C(=O)N3CCn4c(C)nnc4C3)nn2)cc1 | 15.9
COc1ccc(Oc2ncccc2C(N)=O)cc1CN1CCCC1 | 51.2
Cc1nccn1-c1ccc(CNC(=O)c2ccc(O)nc2)cn1 | 38.3
CC(C)NC(=O)N1CC[C@@H]2[C@@H]1CC(=O)N2Cc1cccnc1 | 6.27
COCCN1CCN(Cc2ccco2)Cc2ccc(C)nc21 | 23.1
O=C(c1ccsc1)N1CCO[C@@H]2CN(Cc3cccs3)C[C@@H]2C1 | -2.46
Cc1cnc(CN(C)C2CCN(Cc3ccc(Cl)s3)C2)o1 (configuration not stated) | 60
CCC(C)NC(=O)CS(=O)(=O)Cc1cc(Cl)c2c(c1)OCCCO2 (configuration not stated) | -58.7
O=S1(=O)CCN2C(=N1)Oc1ccc(S(=O)(=O)N3CCCC3)cc12 | 86.6
Cc1ccc(N2CCCN(C(=O)c3cccc4c3ccn4C)CC2)nn1 | 38.5
Cc1ccc(S(=O)(=O)N(C)CC(C)O)c(F)c1 (configuration not stated) | 6.99

SMILES | INHIBITION [%]
CCc1nccn1C1CCCN(C(=O)c2ccc3[nH]cnc3c2)C1 (configuration not stated) | 3.16
Cc1cc(N(C)Cc2ncc[nH]2)nc(-c2cccnc2)n1 | -18.5
CCc1cc(N2CCC(Nc3ccc(Cl)cn3)CC2)ncn1 | 84.6
CN1CC(C(=O)NCCc2ccc(F)c(Br)c2)CC1=O (configuration not stated) | -50.6
O=C(C1CC(c2ccccc2)=NO1)N1CCCCc2ccccc21 (configuration not stated) | -15
CC(C)n1nc2c(cc1=O)CN(CCCN1CCCC1=O)CC2 | 11.9
Cc1nn(C)c(C)c1-c1cc(-c2cc(CC(=O)O)cs2)nc(N)c1C#N | 45.8
CC(SCCS(C)(=O)=O)c1nc(Cc2ccccc2)no1 (configuration not stated) | 13.5
CC(CN1CC[C@@H]2CCCC[C@@H]2C1)n1cnc2ccccc21 (some centres not stated) | 3.58
COCC1CN(C(=O)Cc2cccs2)Cc2c1cnn2C (configuration not stated) | 66
Cc1nc(Nc2ccccn2)cc(C2CCCN2C2CCOCC2)n1 (configuration not stated) | 20.8
O=C1COc2ccc(S(=O)(=O)NCCC3=CCCCC3)cc2N1 | -13.6
CNC(=O)C1(c2cnccn2)CCCN1C(=O)c1ccccc1 (configuration not stated) | 35.2
O=C(c1ccc(Cl)cc1)N1CCn2c(nn(-c3cccc(Cl)c3)c2=O)C1 | 54
CCCOC1CCCN(c2ncnc3c2CCN(C(=O)C2CC2)C3)C1 (configuration not stated) | 49.9
COc1ccc(C2=Nn3c(CCCN)nnc3-c3ccccc3C2)cc1 | 18.4
CN(C)C(=O)N1CCC2(CC1)COCCN(c1ncccn1)C2 | -30
CCNC(=O)C1(Cc2cc(-c3ccccc3)no2)CCCN(C(C)C)C1 (configuration not stated) | 4.41
CC(O)CCN(C)C(=O)Nc1ccc(Br)cc1 (configuration not stated) | -12.1
COCc1noc(CC2CN(c3ncnc4sc(C)c(C)c34)CCO2)n1 (configuration not stated) | -12.5
CC(=O)NCCOc1cccc(Br)c1 | 48.8
O=C(NC1CCN(c2ncccn2)CC1)c1cc2c(cc1O)CCCC2 | 55

SMILES | INHIBITION [%]
Cc1cc2nc(C(C)C)cc(N3CCC(N(C)C)C3)n2n1 (configuration not stated) | 17.7
Cc1cnn(CCC(=O)N2CCCC(c3noc(C)n3)C2)c1 (configuration not stated) | -4.16
c1ccc(CCCN2CCCC2Cn2cncn2)cc1 (configuration not stated) | -25.9
CNCc1cc(F)ccc1Oc1ccc(Cl)cc1 | 35.2
N#Cc1cccc(CN2CCCC2Cn2cccn2)c1 (configuration not stated) | -11.4
CSCC(C)(O)CNS(=O)(=O)c1cccc(Cl)c1 (configuration not stated) | -33.5
CN(C)c1ccc(CNC(=O)c2ccc(Cl)cc2F)cc1 | 14.2
COc1cccc(CN2CCCCC2Cn2nc(C)nc2C)c1 (configuration not stated) | -59.4
Cn1cc(N2CC3(CCN(Cc4ccsc4)CC3)OCC2=O)cn1 | 54.4
CCc1noc(C2CCCCN2C(=O)c2nnc3ccccc3n2)n1 (configuration not stated) | 62.4
O=C(C1CCCO1)N1CCC(O)(Cn2ccc3ccncc32)CC1 (configuration not stated) | -45.4
COCCNc1cc(-c2ccccc2S(N)(=O)=O)c2cc[nH]c2n1 | 23
CN1CCN(C(=O)[C@@H]2CN(C)C[C@]23COc2ccc(F)cc2C3=O)CC1 | 24.2
CCC1CCCCN1C(=O)Cn1nc(-c2cc(C)oc2C)cc(N)c1=O (configuration not stated) | 37.5
O=C(Cn1nc(-c2ccc(F)cc2)oc1=O)NCCc1ccccc1 | 27.6
Cc1ncc(S(C)(=O)=O)c(N(C)CCCc2cnn(C)c2)n1 | 29.1
O=C(NCC1CCCO1)c1coc(Cn2cnc3ccccc32)n1 (configuration not stated) | 69.1
Cc1ccn(-c2ccccc2NCc2cscn2)n1 | 52.4
CCOc1ccc2nc(CN3CCOC(CN)C3)ccc2c1 (configuration not stated) | 24.8
